Only some compounds are listed: those with a hit (about 28% of all), similar ones and a draw of the others.
CYP2C9 inh – human CYP2C9 inhibition; CYP2C9 Supersomes, luciferin-H conversion, luminescence; inhibition, % at 5 µM; actives 20% (n = 96,000);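 active = blocking of liver enzyme CYP2C9 beyond about 50% at 5 µM, limit read from the data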
CYP2C19 inh – blocks human cytochrome P450 2C19; P33261; CYP2C19 Supersomes, luciferin-H EGE luminescence, 30 min; inhibition, % at 5 µM; actives 21% (n = 96,000); AID 778;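 active = CYP2C19 inhibition above a set limit at 5 µM in the primary screen, cut at about 50% in these data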
CYP2C19 activ – activators of human cytochrome P450 2C19 | AID 1025 | 96,000 tested, under 10 active | recombinant CYP2C19, luciferin-H EGE luminescence; hits give high values; 0 = fully inhibited enzyme, 1 = untreated enzyme | activation factor at 5 µM | P33261;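 active = activation factor of at least 2 at 5 µM in the primary screen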
Mac1 fbg enh – increases human CD11b/CD18 adhesion to fibrinogen. P05107+P11215. K562 CD11b/CD18 adhesion to fibrinogen, ATPlite luminescence. activation, % at 10 µM. actives 0.07% (n = 93,000). AID 1499;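 active = 10 µM primary screen giving 50% or more activity, confirmed by 40% or more on retest at that dose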
Target sequence (P05107 whole entry, looked up, other chains not shown): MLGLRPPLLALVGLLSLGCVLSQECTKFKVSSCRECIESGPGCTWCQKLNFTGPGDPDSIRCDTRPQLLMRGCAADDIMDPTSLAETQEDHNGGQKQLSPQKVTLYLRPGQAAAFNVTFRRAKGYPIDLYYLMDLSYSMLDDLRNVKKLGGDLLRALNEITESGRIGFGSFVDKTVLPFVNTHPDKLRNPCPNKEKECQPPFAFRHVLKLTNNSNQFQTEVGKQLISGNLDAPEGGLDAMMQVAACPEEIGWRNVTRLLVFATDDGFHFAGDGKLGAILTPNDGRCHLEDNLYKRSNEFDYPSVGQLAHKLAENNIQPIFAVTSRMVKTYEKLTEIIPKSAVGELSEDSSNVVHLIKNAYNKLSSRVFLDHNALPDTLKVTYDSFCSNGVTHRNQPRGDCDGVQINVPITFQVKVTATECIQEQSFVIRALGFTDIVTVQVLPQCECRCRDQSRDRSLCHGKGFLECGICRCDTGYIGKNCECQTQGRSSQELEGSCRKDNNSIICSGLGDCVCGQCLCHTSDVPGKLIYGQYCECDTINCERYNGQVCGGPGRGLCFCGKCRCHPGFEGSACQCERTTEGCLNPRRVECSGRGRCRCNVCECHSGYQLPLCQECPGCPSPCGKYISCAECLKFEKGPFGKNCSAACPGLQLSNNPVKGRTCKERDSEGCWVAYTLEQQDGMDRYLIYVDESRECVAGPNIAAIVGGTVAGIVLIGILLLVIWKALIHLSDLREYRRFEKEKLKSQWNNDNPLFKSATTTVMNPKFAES
CYP2C9 activ – activators of human CYP2C9. recombinant CYP2C9, luciferin-H conversion, luminescence; hits give high values; factor 1 = untreated enzyme, 0 = blocked. activation factor at 5 µM. actives 1.4% (n = 96,000). AID 1024;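 active = activation factor of 2 or more for CYP2C9 at a 5 µM dose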
Mac1 fbg inh – CD11b/CD18-fibrinogen binding inhibition | P05107+P11215 | K562 CD11b/CD18 adhesion to fibrinogen, ATPlite luminescence; Mn2+ added to activate the integrin | inhibition, % at 10 µM | actives 0.54% (n = 93,000);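 active = primary inhibition of 50% or more at 10 µM, then 40% or more on retest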
Numbers stand for hits; – = inactive; · = not tested or not shown.

SMILES | CYP2C9 inh | CYP2C19 inh | CYP2C19 activ | Mac1 fbg enh | CYP2C9 activ | Mac1 fbg inh
CC1CCN(c2nc(-c3ccncc3)nc3ccccc23)CC1 | 75.8 | 92.7 | – | – | – | –
O=C(Cn1[nH]c(=O)c2ccccc2c1=O)OCC(=O)N1CCCc2ccccc21 | – | 51 | – | – | – | –
Clc1ccccc1-c1nnc2sc(CCc3ccccc3)nn12 | 52.6 | 87.6 | – | – | – | –
c1ccc2c(c1)OCC(c1nnc3n1-c1ccccc1SC3)O2 (stereo not drawn) | 85 | 96 | – | – | – | –
O=C(NCC1COc2ccccc2O1)c1ccc(Cl)cc1 (stereo not drawn) | – | 74 | – | – | – | –
O=C(NNC(=O)c1cc(-c2ccc(Cl)cc2Cl)nc2ccccc12)Nc1ccccc1 | – | – | – | · | – | ·
N#CC1=C(N)n2c(s/c(=C\c3cccs3)c2=O)=C(C#N)C1c1cccs1 (stereo not drawn) | · | · | · | – | · | –
O=C(Cn1nnc(-c2ccc(N3CCOCC3)cc2)n1)OC1CCCCC1 | – | – | – | – | – | –
CCc1ccc(Nc2nnc(SCc3cc(=O)n4ccsc4n3)s2)cc1 | – | – | – | – | – | –
CN(C)c1nc(SCc2ccccc2)nc(N2CCOCC2)n1 | – | – | – | · | – | ·
CCN(CC)S(=O)(=O)c1ccc(N2CCOCC2)c(NC(=O)C(=O)c2c(-c3ccccc3)cc3ccccn23)c1 | 86 | – | – | – | – | –
C=CCn1c(COc2cccc3ccc(C)nc23)nnc1SCC(N)=O | – | – | – | – | – | –
COC(=O)CNC(=O)CSc1nnc(-c2ccc(OC)cc2)n1CC(C)C | – | – | – | – | – | –
CCCn1c(Sc2nnnn2-c2ccccc2)n[nH]c1=O | – | – | – | – | – | –
CCCCCCN1C=CC(=C/C=C(\C#N)C(=O)OCC)C=C1 | 60 | – | – | · | – | ·
Cc1csc(NC(=O)C2CCC(C)(C(=O)O)C2(C)C)n1 (stereo not drawn) | – | – | – | – | – | –
COC(=O)CCN(C(=O)c1cc(OC)c(OC)c(OC)c1)c1ccccn1 | – | – | – | – | – | –
CCN(CC)S(=O)(=O)c1cccc(-c2nnc(SCC(=O)NC3CCCCCCC3)n2N)c1 | 79 | 52 | – | – | – | –
CO/N=C/c1ccc(N2CCN(C(=O)c3ccc(C)cc3)CC2)c([N+](=O)[O-])c1 | – | – | – | · | – | ·
Cc1cccc(C)c1NC(=O)CSc1nc2ccccc2c(=O)[nH]1 | – | – | – | – | – | –
Cc1ccc(-c2cc(C(F)F)n3ncc(C(=O)N4CCN5CCCC5C4)c3n2)cc1 (stereo not drawn) | – | – | – | – | – | –
CC(C)C(C(=O)Nc1nccs1)c1ccccc1 (stereo not drawn) | 52 | 68 | – | – | – | –
CC(Sc1nnc(C2CCCCC2)n1N)C(=O)NCc1ccc2c(c1)OCO2 (stereo not drawn) | – | – | – | – | – | –
CCc1ccc(OCC(=O)Nc2ncc3c(n2)CC(C)(C)CC3=O)cc1 | – | – | – | – | – | –
Cc1cc(C)[n+](-c2ccc(F)cc2)c2[nH]c(=O)[nH]c(=O)c12 | · | · | · | – | · | –
SMILES | CYP2C9 inh | CYP2C19 inh | CYP2C19 activ | Mac1 fbg enh | CYP2C9 activ | Mac1 fbg inh
O=C(Nc1cccc(F)c1)NC1CCCCC1 | – | 55.0 | – | – | – | –
CCCCS(=O)(=O)Nc1ccc2c(c1)ncn2C1CCCCC1 | 84.8 | – | – | – | – | –
COc1cccc(Cn2c(-c3cccs3)noc2=O)c1 | – | 82.5 | – | – | – | –
N#Cc1c(C(F)(F)F)cc(-c2cccs2)nc1SCc1ccc(Cl)nc1 | 56 | – | – | – | – | –
O=C(COc1ccc(-n2cnnn2)cc1)NCCc1ccc(F)cc1 | – | – | – | – | – | –
CCOCCn1c(SCc2ccc(C)cc2)nc2c1c(=O)[nH]c(=O)n2C | – | 69.5 | – | – | – | –
COc1ccc(C(C)=O)cc1COC(=O)Cc1n[nH]c(=O)c2ccccc12 | – | – | – | – | – | –
COc1ccc(NC(=O)CN2CCC(C)CC2)cc1 | – | 89.3 | – | – | – | –
CCc1ccc(NC(=O)N(CCN2CCOCC2)Cc2ccc3c(c2)CCCN3CC)cc1 | – | – | – | – | – | –
COc1ccccc1-c1cc2nc(C)c(CCC(=O)NCc3ccco3)c(C)n2n1 | – | – | – | – | – | –
CCOC(=O)c1cnc(SCC(=O)Nc2cc(OC)ccc2OC)nc1N | – | – | – | – | – | –
CCOc1ccc(-c2[nH]ncc2Oc2cccc(OC)c2)c(O)c1 | 100 | 99 | – | – | – | –
O=c1c2ccccc2nc(CSc2nnnn2-c2ccccc2)n1-c1cccc(C(F)(F)F)c1 | – | – | – | – | – | –
COc1cc(C2NC(C(=O)O)CS2)ccc1OCc1ccccc1C#N (stereo not drawn) | – | 59 | – | – | – | –
COc1c(F)c(F)c(C(=O)Nc2ccccc2N2CCN(C(=O)C(C)C)CC2)c(F)c1F | 78 | 61 | – | – | – | –
COc1ccc(OC)c(-n2nnnc2SCC(=O)NCCc2ccccc2)c1 | 54 | 60 | – | – | – | –
CCCOc1cc(CC(=O)NCc2ccco2)ccc1OC | 62.9 | 70.8 | – | – | – | –
CCOC(=O)c1oc2cc(O)c(CC)cc2c(=O)c1-c1ccc2c(c1)OCCO2 | 98.8 | – | – | – | – | –
c1ccc(Cn2nnc3c(N4CCCCCC4)ncnc32)cc1 | 70.7 | – | – | – | – | –
CC(C)(C)c1ccc(S(=O)(=O)NCc2ccc(C(=O)N3CCOCC3)cc2)cc1 | – | – | – | – | – | –
CCc1nnc(NC(=O)c2sc3nc4cc(C)ccc4cc3c2N)s1 | – | – | – | 100 | – | –
O=C(NCCSCc1ccco1)Nc1cccc(Cl)c1 | – | 64 | – | · | – | ·
O=C(OCC(=O)N1CCc2ccccc21)c1ccccc1 | – | – | – | – | – | –
COc1ccc(/C=N\NC(=O)COc2ccc(C(C)(C)C)cc2)cc1Cn1nc(C)cc1C | 95 | 53 | – | – | – | –
CC1Cc2ccccc2N1C(=O)CSc1nc2ccccc2n1CC(=O)N1CCOCC1 (stereo not drawn) | – | – | – | – | – | –
COc1cccc(-n2nnnc2SCC(=O)NCc2ccco2)c1 | – | – | – | – | – | –
CCCc1nc2sc3c(c2c(=O)n1N)CCC3 | – | 74 | – | – | – | –
CCOCCCNS(=O)(=O)c1ccccc1 | – | 60 | – | – | – | –
CC(Oc1ccc(Cl)cc1Cl)C(=O)NCCCN(C)C (stereo not drawn) | – | – | – | – | – | –
CCc1nnc(NC(=O)CSc2ncc(-c3ccccc3)n2CC)s1 | 71.8 | 75.7 | – | – | – | –

Screening data: PubChem BioAssay, Sanford-Burnham Center for Chemical Genomics
